# Source: PubChem BioAssay (NCI)
# This is part of a sample that, as a whole, favours compounds with a hit. Of some 83,000 tested, about 20% had one in any assay.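 Note: values are percent growth. 100 is the growth of untreated cells, values between 100 and 0 indicate rising inhibition; between -100 and 0 indicates cell death.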 A number with no mark means an inactive call. Activity calls are given as the source filed them. The calls were made as follows: active = growth percent below 10; inactive = the rest.
# System: MDA-MB-468 breast
# Assay: NCI-60 one-dose screen, 48 h (100 = growth as untreated, 0 = no growth, -100 = all killed)
# Conditions: 10 µM unless noted
row,Structure (SMILES),growth
1,CC(=O)Nc1ccc(OC(=O)c2ccccc2O)cc1,117%
2,C#COc1cccc(Nc2ncnc3ncc(NC(=O)CCl)cc23)c1,4.95% [6.25 µM] (active)
3,COc1ccc(/C=C2\N=C(c3ccccc3)N(c3cc(OC)c(OC)cc3C(=O)N3N=C(C)CC3=O)C2=O)cc1,93%
4,Cn1ccc(Nc2nccc(Oc3ccc(C(=O)Nc4cccc(F)c4)c(Cl)c3)n2)c1,-12.3% (active)
5,Cn1ncc2c(Nc3ccccc3Cl)nc(Cl)nc21,97.1%
6,CCOC(=O)C1=C(C)N2C(=NC3=C(CCC/C3=C\c3ccc(Cl)cc3)C2c2ccc(Cl)cc2)S1 (stereo not given),4.45% (active)
7,CN(C)C/C=C/C(=O)Nc1cc2c(Nc3ccc(F)c(Cl)c3)ncnc2cc1O[C@H]1CCOC1,-40.5% (active)
8,Cc1nn(-c2cccc(Cl)c2)c(C)c1N=Nc1ccc(Br)cc1,97.6%
9,CN1CCN(Cc2ccc(NC(=O)c3nc4ccc5[nH]ncc5c4c4c3CCCC4)cc2C(F)(F)F)CC1,-92.9% (active)
10,CC(=O)c1cc2c(o1)C(=O)c1ccccc1C2=O,-40% (active)
11,COc1cc(CCn2nnc3c(NCCCCO)ncnc32)cc(OC)c1,93.5%
12,NC(N)=N/N=C(/c1ccccc1)c1ccc(N)cc1,119%
13,CC(C)(Sc1cc(C(C)(C)C)c(OC(=O)CCCC(=O)O)c(C(C)(C)C)c1)Sc1cc(C(C)(C)C)c(OC(=O)CCCC(=O)O)c(C(C)(C)C)c1,54.1%
14,Cc1cccc(-[n+]2noc(N)n2)c1,96.4%
15,O=C(Nc1ccc(NCCN2CCOCC2)nc1)c1ccc([N+](=O)[O-])cc1,104%
16,CCCCCCCCCCCCCCCC1=NCCN1,-32.9% (active)
17,COc1cc(/C=C/C(=O)c2c(C)nc3ccccc3c2/C=C/c2ccccc2)cc(OC)c1OC,7.7% (active)
18,C/C(Cc1ccc(Cl)cc1)=C(\c1ccc(OCCCN(C)C)cc1)c1ccc(OC(=O)Cc2ccccc2)cc1,111%
19,COC(=O)[C@]1(C)CCC[C@]2(C)[C@H]3C[C@H]4C(C(C)C)=C[C@]3(CC[C@H]21)[C@H]1[C@@H]4[C@@H](OCCC#N)CC[C@@H]1OCCC#N,-6.32% (active)
20,CC(C)(CNC1CCCCC1)OC(=O)c1ccccc1,94.3%

row,Structure (SMILES),growth
1,CCCN(CCC)CCCNC(=O)c1cc2c(-c3ccc(OC)c(OC)c3)nn(C)c2s1,39%
2,S=C(SSC(=S)N(c1ccccc1)c1ccccc1)N(c1ccccc1)c1ccccc1,107%
3,CN1C(=O)N(c2ccccc2)C2N=C(N/N=C/c3ccccc3)SC21 (stereo not given),-11.5% (active)
4,CC1C(=O)NC2=Nc3ccccc3C(=O)NN21 (stereo not given),93.7%
5,CCCCNC(=O)c1cc(NCc2cc(O)ccc2O)ccc1O,93.6%
6,O=S(=O)(NCCNc1cc(-c2cn(-c3ccccc3)nc2-c2ccccc2)ccn1)c1ccc(F)cc1,58%
7,COc1ccc2c(c1)N(Cc1ccc(Cl)cc1)CCC2N1CCCC1=O (stereo not given),42.3%
8,C=CC(=O)N1CCN(c2cccc(Oc3nccc(Nc4nnc(-c5ccc(Br)cc5)s4)n3)c2)CC1,84.4%
9,Nc1ccccc1SC1CC(=O)N(c2cccc3ccccc23)C1=O (stereo not given),87%
10,CN1CCN(Cc2ccc(NC(=O)c3cnc(F)c(C#Cc4cnc(N)c5ncccc45)c3)cc2C(F)(F)F)CC1,-5.56% (active)
11,CCC1=C(c2ccc(OC)cc2)C(C)(C)Oc2cc(O)c(CN3CCCC3)cc21,69.5%
12,Cn1cc(-c2nonc2-c2c[nH]c3ccc(F)cc23)c2cc(Br)ccc21,58.7%
13,BrC(Br)(Br)c1cnc2ccccc2n1,-24.8% (active)
14,CCN(CC)c1ccc2cc(C(Nc3ccc(Br)c(C(F)(F)F)c3)c3nnnn3C(C)(C)C)c(=O)oc2c1 (stereo not given),118%
15,CC(=O)c1ccc(C)c(N)c1,104%
16,O=C(/C=C/c1cccs1)Nc1ncc(Cc2ccccc2F)s1,-13.8% (active)
17,COCCn1cc(-c2nc(-c3cn(CCOC)c4ncccc34)cs2)c2cc(F)ccc21,-10.9% (active)
18,O=C(Oc1ccc([N+](=O)[O-])cc1)c1ccc(CBr)cc1,84.9%
19,O=S(=O)(NCCCNc1cc(-c2c(-c3cccc(O)c3)nc3sccn23)ccn1)c1cccc(Cl)c1,37.2%
20,Oc1ccccc1C=NCC1CCC(CN=Cc2ccccc2O)CC1 (stereo not given),74.4%
